Measurements published in PubChem BioAssay (EPA / NIEHS).
Activity calls are given as the source filed them. The calls were made as follows: active = hit-call score of the fitted dose curve at least 0.9, where 1 is the maximum; inactive = score below 0.9.

Experiments:
[1] = ATG_E_Box_CIS: Attagene CIS-FACTORIAL HepG2 Assay for human Enhancer Box (E-box) (AID 2282936); settings: HepG2 E-box cis-reporter transcription, actives raise or lower the signal
In short: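 Cells: HepG2 (human liver), transient MRTU transfection. Exposure 24 h. RNA → oligo(dT) RT → PCR → 6-FAM label → HpaI → CE. Activity fitted both directions relative to DMSO.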

[2] = ATG_M_61_CIS: Attagene CIS-FACTORIAL HepG2 Assay for M61 Transcription Factor (Internal Marker) (AID 2282937); settings: HepG2 Attagene CIS-FACTORIAL M61 internal marker reporter; actives raise or lower the signal
In short: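 Multiplexed reporter mRNA assay, HepG2 human hepatoma cells, 24 h treatment. Signal: FAM-labelled, HpaI-digested RT-PCR fragments by CE. Fit: bidirectional, baseline DMSO.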

[3] = ATG_EGR_CIS: Attagene CIS-FACTORIAL HepG2 Assay for human Early Growth Response 1 (EGR1) (AID 2282938); settings: HepG2 Attagene CIS-FACTORIAL EGR reporter mRNA; actives raise or lower the signal
In short: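 Multiplexed cis-reporter system in human hepatoma HepG2 cells, transiently transfected. Cells are dosed for 24 h; reporter transcripts are amplified, fluorescently tagged and sized by capillary electrophoresis, with DMSO as negative control.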

[4] = ATG_M_19_CIS: Attagene CIS-FACTORIAL HepG2 Assay for M19 Transcription Factor (Internal Marker) (AID 2282939); settings: HepG2 Attagene CIS-FACTORIAL M19 internal marker reporter; actives raise or lower the signal
In short: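 Transfect HepG2 with MRTU reporter library → dose chemical, 24 h → isolate total RNA, reverse-transcribe with oligo(dT) → PCR, 6-FAM label, HpaI cut (2 h, 37 C) → capillary electrophoresis. Bidirectional fit vs DMSO.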

[5] = ATG_ERE_CIS: Attagene CIS-FACTORIAL HepG2 Assay for Estrogen Response Element (ERE) (AID 2282940); settings: HepG2 ERE cis-reporter, Attagene RNA transcript; actives raise or lower the signal
In short: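 Transient MRTU transfection of human HepG2; cis-element promoters; 24 h dosing; total RNA → RT (oligo dT) → PCR → 6-FAM primer extension → HpaI digest → CE fluorescence. Bidirectional fit, DMSO baseline.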

[6] = ATG_Ets_CIS: Attagene CIS-FACTORIAL HepG2 Assay for human Erythroblast Transformation Specific (ETS) (AID 2282941); settings: HepG2 ETS cis-reporter transcription, actives raise or lower the signal
In short: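 Human HepG2 hepatoma cells were transiently transfected with promoter-driven reporter constructs and treated for 24 hours. Reporter transcripts were quantified by RT-PCR with fluorescent primer extension; bidirectional curve fitting used DMSO as reference.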

[7] = biological target: Hepatocyte nuclear factor 3-beta (Homo sapiens) (UniProt Q9Y261); experiment: ATG_FoxA2_CIS: Attagene CIS-FACTORIAL HepG2 Assay for human Forkhead box A2 (FOXA2) (AID 2282942); settings: HepG2 cis-reporter transcription factor activity, 24 h; actives raise or lower the signal
In short: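 Multiplexed cis-element reporter assay in transiently transfected HepG2. Twenty-four hours post-dosing, RNA was reverse-transcribed, amplified, FAM-labelled, HpaI-digested and separated by CE. Activity gain or loss relative to DMSO.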

[8] = ATG_GATA_CIS: Attagene CIS-FACTORIAL HepG2 Assay for human GATA Binding Protein (AID 2282944); settings: HepG2 GATA cis-element reporter, Attagene multiplex mRNA; actives raise or lower the signal
In short: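 Transient MRTU transfection, HepG2, 24 h compound exposure. Total RNA → oligo(dT) RT → PCR → 6-FAM primer extension → HpaI cut → CE. Bidirectional fit vs DMSO.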

[9] = ATG_GLI_CIS: Attagene CIS-FACTORIAL HepG2 Assay for human Zinc Finger Protein GLI1 (AID 2282945); settings: HepG2, Attagene cis-factorial reporter mRNA, GLI element; actives raise or lower the signal
In short: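 Bidirectional curve fits relative to DMSO, using reporter mRNA levels from RT-PCR plus capillary electrophoresis. Cells were HepG2 transiently carrying cis-regulated reporter constructs, harvested 24 h after dosing.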

[10] = ATG_FoxO_CIS: Attagene CIS-FACTORIAL HepG2 Assay for human Forkhead box O (FoxO) (AID 2282943); settings: HepG2 Attagene cis-reporter, FoxO element, mRNA; actives raise or lower the signal
In short: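 HepG2, transient MRTU transfection (cis element, endogenous TFs). Dose 24 h. TriZol RNA → oligo(dT) RT → PCR → 6-FAM primer extension → HpaI cut → CE. Gain/loss vs DMSO.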

Measured: AC50

Chain of Hepatocyte nuclear factor 3-beta (Homo sapiens) (Q9Y261 whole entry, looked up): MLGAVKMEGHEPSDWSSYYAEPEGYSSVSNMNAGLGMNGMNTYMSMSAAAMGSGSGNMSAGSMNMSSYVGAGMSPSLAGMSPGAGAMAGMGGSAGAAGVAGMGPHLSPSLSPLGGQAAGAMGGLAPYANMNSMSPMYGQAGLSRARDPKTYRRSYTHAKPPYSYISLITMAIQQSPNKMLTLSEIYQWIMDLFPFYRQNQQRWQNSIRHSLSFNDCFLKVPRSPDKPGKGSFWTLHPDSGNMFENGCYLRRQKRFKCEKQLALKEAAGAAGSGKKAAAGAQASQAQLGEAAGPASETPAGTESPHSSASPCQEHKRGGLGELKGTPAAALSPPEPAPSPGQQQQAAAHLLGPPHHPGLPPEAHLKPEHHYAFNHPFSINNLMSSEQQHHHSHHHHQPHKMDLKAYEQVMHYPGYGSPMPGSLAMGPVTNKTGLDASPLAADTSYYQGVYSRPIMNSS

COC(=O)Cc1ccccc1
not listed: [10]
inactive: all other assays above

O=C(O)C(Cl)(Cl)Cl
not listed: [5]
inactive: all other assays above

O=C(O)Cc1ccccc1
not listed: [5]
inactive: all other assays above

Oc1ccc(-c2ccccc2)cc1
active: [1] 169 µM | [3] 68.5 µM
not listed: [5]
inactive: all other assays above

CC(=O)C=C(C)C
not listed: [10]
inactive: all other assays above

c1cc[c]([Hg][c]2ccccc2)cc1
active: [3] 26.4 µM
not listed: [10]
inactive: all other assays above

CC(C)(c1ccccc1)c1ccc(O)c(C(C)(C)c2ccccc2)c1
active: [1] 16.9 µM | [3] 9.29 µM | [5] 5.86 µM | [10] 15.2 µM
inactive: all other assays above

C=CC(=O)N(C)C
not listed: [5]
inactive: all other assays above

O=C(O)C(F)(F)C(F)(F)C(F)(F)C(F)(F)C(F)(F)C(F)(F)F
not listed: [5]
inactive: all other assays above

ClC1=C(Cl)[C@]2(Cl)[C@@H]3[C@@H](Cl)[C@@H](Cl)C[C@@H]3[C@@]1(Cl)C2(Cl)Cl
not listed: [5]
inactive: all other assays above

CC(C)(C)c1cc(O)ccc1O
active: [3] 120 µM
not listed: [10]
inactive: all other assays above

C=CC(=O)OCCCCCC(C)C
inactive: all assays above
